Inconclusive results are not listed. A number with no mark means an inactive call. The call rests on the fitted dose curve; in most records, active means well fitted inhibition curve with a large enough effect; inconclusive means small, poorly fitted or top-dose-only effect; inactive means no such curve, though single readings can be large or run the other way.
Biological target: Retinaldehyde dehydrogenase 3 (Homo sapiens) (UniProt P47895)
Assay: qHTS for Inhibitors of the Aldehyde Dehydrogenase Family (ALDH1A3) Primary screen (AID 2061315);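 further: plate controls were DMSO vehicle for no effect and reference inhibitor for full effect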
Conditions: ALDH inhibition qHTS; series mostly up to 56 µM; activity change, negative = inhibition: at the top concentration

| Compound | activity change, negative = inhibition |
| --- | --- |
| C=C1CC[C@@H]2[C@](C)(CC[C@H](O)[C@@]2(C)CCC=C(C)C)[C@@H]1Cc1c[nH]c2ccccc12 | 8.73% [at 28 µM] |
| C/C=C(/C)C(=O)O[C@H]1C=C(C)C[C@H](OC(=O)c2ccc(O)cc2)C2[C@](O)(C(C)C)CC[C@@]21C (some centres not stated) | 7.62% [at 16.9 µM] |
| COc1ccc(O[C@@H]2O[C@H](CO)[C@@H](O)[C@H](O)[C@H]2O)cc1OC | -8.37% |
| CC1CC(O)C2(OC1=O)OC1C(O)C3C4CCC5CC(OC6OC(CO)C(O)C(O)C6OC6OC(C)C(O)C(O)C6O)CCC5(C)C4CCC3(C)C1C2C (configuration not stated) | -0.182% [at 16.9 µM] |
| C/C=C/C=C/C(=O)N1CC[C@]23c4ccccc4N[C@H]4N(C)c5cccc6c5[C@@]42CCN([C@H]6C2OC2(C)C)[C@H]13 (some centres not stated) | 14.5% [at 28 µM] |
| C=C(C)C1=C[C@@]2(C)C(=CC1=O)CC[C@@H](O)[C@@H]2C | -6.58% |
| C[C@@H]1C(=O)O[C@H](C)[C@H]1C[C@@H](O)[C@](C)(O)[C@H]1CC[C@@]2(O)C3=CC(=O)[C@@H]4C[C@@H](O)[C@@H](O)C[C@]4(C)C3CC[C@]12C (some centres not stated) | 7.94% [at 28 µM] |
